This is an account of results in PubChem BioAssay (NCATS).

In experiment [1] the target is Glucocorticoid receptor (Homo sapiens) (UniProt P04150). The experiment is described as follows: qHTS assay for small molecule agonists of glucocorticoid receptor signaling (AID 588532; active means well fitted curve in the direction sought with a large enough effect in the signal ratio, with a control signal flat; the % refers to the signal ratio;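 further: 100% = dexamethasone at 0.1 µM and 0% = DMSO only wells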). The following applies: HeLa MMTV-bla, beta-lactamase ratio, agonist, 18 h; activation: stronger effect = higher value, percent of dexamethasone control, DMSO zero. In a few lines: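 HeLa GRE-bla reporter cells; 18 h compound exposure at 37 C; 2 h CCF4 loading at room temperature; fluorescence at 460 and 530 nm; EC50 by Hill equation.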
Sequence of Glucocorticoid receptor (Homo sapiens) (P04150 whole entry, looked up): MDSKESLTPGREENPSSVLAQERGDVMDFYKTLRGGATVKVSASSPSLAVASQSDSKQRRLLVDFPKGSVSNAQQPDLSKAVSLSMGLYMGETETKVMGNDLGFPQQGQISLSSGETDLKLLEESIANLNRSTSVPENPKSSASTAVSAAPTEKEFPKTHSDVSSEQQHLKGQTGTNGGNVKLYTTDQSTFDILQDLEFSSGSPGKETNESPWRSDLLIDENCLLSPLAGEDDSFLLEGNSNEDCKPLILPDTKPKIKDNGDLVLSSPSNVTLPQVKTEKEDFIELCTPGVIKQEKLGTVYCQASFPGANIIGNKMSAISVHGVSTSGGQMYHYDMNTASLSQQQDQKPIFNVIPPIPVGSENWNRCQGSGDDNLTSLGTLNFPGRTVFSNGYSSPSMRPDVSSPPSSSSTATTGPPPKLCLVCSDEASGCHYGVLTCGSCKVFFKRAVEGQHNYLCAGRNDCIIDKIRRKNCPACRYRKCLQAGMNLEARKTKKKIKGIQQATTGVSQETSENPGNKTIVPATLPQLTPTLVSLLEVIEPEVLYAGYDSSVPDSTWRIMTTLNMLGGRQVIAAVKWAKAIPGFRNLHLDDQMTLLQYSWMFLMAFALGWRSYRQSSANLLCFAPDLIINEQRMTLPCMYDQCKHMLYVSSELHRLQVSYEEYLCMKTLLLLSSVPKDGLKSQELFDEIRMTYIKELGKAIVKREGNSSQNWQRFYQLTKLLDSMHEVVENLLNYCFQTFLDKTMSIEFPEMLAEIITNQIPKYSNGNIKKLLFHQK

Experiment [2] concerns the target Peroxisome proliferator-activated receptor delta (Homo sapiens) (UniProt Q03181). The experiment is described as follows: qHTS assay for small molecule agonists of peroxisome proliferator-activated receptor delta signaling (AID 588534).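 Further: 0% = DMSO basal wells and 100% = positive control agonist at 10 µM.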 Summed up:
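Reporter cells were plated and held 5 hrs at 37 C before compounds were added. After 18 hrs at 37 C, CCF4 dye was loaded for 2 hrs at RT and fluorescence measured.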

Experiment [3] in a line: qHTS assay for small molecule antagonists of peroxisome proliferator-activated receptor delta signaling (AID 588535).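 Further: cells co-treated with a PPAR-delta agonist as stimulator during compound exposure.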 To be noted: HEK293T PPARd-UAS-bla, beta-lactamase FRET ratio, 18 h; 460 nm channel. Summed up:
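Cells were seeded at 4000 per well in assay medium containing 2% charcoal/dextran FBS and held 5 hrs at 37 C. Compounds were then added for 18 hrs. CCF4 substrate was applied for 2 hrs at room temperature before fluorescence reading.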

Experiment [4] has as its target Peroxisome proliferator-activated receptor gamma (Homo sapiens) (UniProt P37231). The experiment is described as follows: qHTS assay for small molecule agonists of peroxisome proliferator-activated receptor gamma signaling (AID 588536; active means well fitted curve in the direction sought with a large enough effect in the signal ratio, with a control signal flat, not every such curve was filed as active; the % refers to the signal ratio;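 further: 0% = DMSO basal wells and 100% = rosiglitazone at 2 µM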). Summed up:
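GeneBLAzer PPAR-gamma-UAS-bla HEK293 cells in 1% charcoal/dextran-treated FBS medium were treated 16 h at 37 C with compounds. Beta-lactamase activity was read by CCF4 ratio (460/530 nm). Response was normalized to 2 uM rosiglitazone (100%) and DMSO, then Hill-fitted for EC50 and efficacy.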

Experiment [5] shares this target. The experiment is described as follows: qHTS assay for small molecule antagonists of peroxisome proliferator-activated receptor gamma signaling (AID 588537; active means well fitted inhibition curve with a large enough effect in the signal ratio, with a control signal flat, not every such curve was filed as active; the % refers to the signal ratio;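 further: reporter cells co-stimulated with 50 nM rosiglitazone agonist during compound treatment; % of control where 0% means no effect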). In a few lines: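 Step one: plate 3000 HEK293 UAS-bla cells per well in medium with 1% stripped serum and hold 6-6.5 h at 37 C. Step two: add compound and 50 nM agonist for 16 h. Step three: CCF4 loading, fluorescence read.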

For experiment [6], the target named is Vitamin D3 receptor (Homo sapiens) (UniProt P11473). The experiment is described as follows: qHTS assay for small molecule antagonists of vitamin D receptor signaling (AID 588541).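 Further: receptor activated by calcitriol during compound treatment; series mostly up to about 77 µM; on the % scale 0 is the no-effect control and ±100 the full control effect.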 Summed up:
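VDR-UAS-bla HEK293T cells in 2% charcoal-stripped FBS were stimulated with 1-alpha,25-dihydroxyvitamin D3 (3 nM final) plus compound for 16 h at 37 C. The beta-lactamase CCF4 readout was normalized to 50 nM agonist and DMSO, and Hill fits gave IC50.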

Experiment [7] shares this target. The experiment is described as follows: qHTS assay for small molecule agonists of vitamin D receptor signaling (AID 588543).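 Further: 0% = DMSO basal and 100% = reference agonist control.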 Summed up:
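β-lactamase reporter, VDR-UAS-bla HEK293T, agonist mode. Cells plated 5 h at 37 °C, compound titration 16 h at 37 °C, CCF4 dye 2 h RT, ratio 460/530 nm. Hill fit → EC50, efficacy vs 50 nM 1α,25-(OH)2D3.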

Experiment [8] has as its target Retinoic acid receptor RXR-alpha (Homo sapiens) (UniProt P19793). The experiment is described as follows: qHTS assay for small molecule agonists of retinoid X receptor alpha signaling (AID 588544).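 Further: 0% = DMSO basal wells and 100% = reference agonist.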
A short description of experiment [9]: qHTS assay for small molecule antagonists of retinoid X receptor alpha signaling (AID 588546; active means well fitted inhibition curve with a large enough effect in the signal ratio, with a control signal flat, not every such curve was filed as active; the % refers to the signal ratio;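 further: cells stimulated with 9-cis-retinoic acid as agonist; on the % scale 0 is the no-effect control and ±100 the full control effect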). The following applies: HEK293T RXRa-UAS-bla, beta-lactamase ratio, antagonist mode; measured here: W530 green channel, cytotoxicity proxy. In a few lines:
(§1)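 Beta-lactamase reporter inhibition, read as CCF4 fluorescence ratio (ex 405, em 460/530 nm) after 2 h at RT. HEK293T UAS-bla cells, 2500/well, were stimulated with 9-cis-RA at 500 or 100 nM final alongside test compound for 18 h at 37 C.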

The target in experiment [10] is Retinoic acid receptor RXR-alpha (Homo sapiens) (UniProt P19793). Described as above. To be noted: HEK293T RXRa-UAS-bla, beta-lactamase ratio, antagonist mode. In a few lines:
as §1

The target of experiment [11] is Thyroid hormone receptor beta (Homo sapiens) (UniProt P10828). The experiment is described as follows: qHTS assay for small molecule antagonists of thyroid hormone receptor beta signaling (AID 588547; active means well fitted inhibition curve with a large enough effect in the signal ratio, with a control signal flat, not every such curve was filed as active; the % refers to the signal ratio;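 further: cells stimulated with 0.4 nM T3 agonist during compound exposure; series mostly up to about 77 µM; on the % scale 0 is the no-effect control and ±100 the full control effect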). To be noted: TR-UAS-bla HEK293, beta-lactamase ratio, antagonist mode, 18 h. In a few lines: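 TR-UAS-bla GripTite HEK293 cells in 2% charcoal/dextran FBS medium; compounds 0.59 nM to 92 uM with T3 at 0.4nM final, 18 h at 37 C. Beta-lactamase read by CCF4 fluorescence (460/530 nm); Hill fits gave IC50 and efficacy.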
Sequence of Thyroid hormone receptor beta (Homo sapiens) (P10828 whole entry, looked up): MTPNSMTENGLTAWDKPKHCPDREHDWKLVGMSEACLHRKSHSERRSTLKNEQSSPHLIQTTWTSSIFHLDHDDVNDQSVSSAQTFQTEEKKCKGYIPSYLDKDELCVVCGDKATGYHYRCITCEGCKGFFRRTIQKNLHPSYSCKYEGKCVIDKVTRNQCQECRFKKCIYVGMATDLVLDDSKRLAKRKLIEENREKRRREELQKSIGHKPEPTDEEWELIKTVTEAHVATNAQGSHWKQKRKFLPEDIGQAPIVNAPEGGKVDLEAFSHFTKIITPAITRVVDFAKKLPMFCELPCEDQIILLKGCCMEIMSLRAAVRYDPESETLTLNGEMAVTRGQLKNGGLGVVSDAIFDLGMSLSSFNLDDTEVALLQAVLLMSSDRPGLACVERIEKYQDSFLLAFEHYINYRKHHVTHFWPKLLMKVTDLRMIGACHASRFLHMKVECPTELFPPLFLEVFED

Experiment [12] in a line: qHTS assay for small molecule activators of the p53 signaling pathway (AID 651743; active means well fitted activation curve with a large enough effect in the signal ratio, not every such curve was filed as active; the % refers to the signal ratio; further: series mostly up to about 92 µM; % of control where 0% means no effect). The following applies: HCT-116 p53RE-bla, beta-lactamase FRET ratio, 16 h; activation: stronger effect = higher value. In a few lines: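 HCT-116 p53RE-bla, 4,000 cells/well; 5 h settle; cpd/DMSO 16 h, 37 C; LiveBLAzer B/G 2 h RT; fluorescence intensity.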
The nature of experiment [13]: qHTS assay for environmental chemicals that activate the Aryl hydrocarbon Receptor (AhR) signaling pathway (AID 651777; active means well fitted curve in the direction sought with a large enough effect; an effect the other way counts as inactive or inconclusive; further: % of control where 0% means no effect; nearly all actives have a fitted effect of over 15% in size). The following applies: 1A2-DRE human hepatoma cells, luciferase, 24 h; activation: stronger effect = higher value. In a few lines: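 Induction of CYP1A2 transcription through AhR is detected by luciferase in 1A2-DRE hepatoma cells. Compounds or DMSO act for 24 hr at 37 C before a 30 min One-Glo step at room temperature.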

Experiment [14] addresses Peroxisome proliferator-activated receptor alpha (Homo sapiens) (UniProt Q07869). The experiment is described as follows: qHTS assay for small molecule agonists of the peroxisome proliferator-activated receptor alpha (PPARalpha) signaling pathway (AID 651778; active means well fitted curve in the direction sought with a large enough effect; an effect the other way counts as inactive or inconclusive; further: % of control where 0% means no effect). The following applies: PathHunter PPARalpha complementation, chemiluminescence, 6 h; max response: stronger effect = higher value. Summed up:
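Enzyme-fragment complementation assay in which ligand-bound PPARalpha translocates and forms an active enzyme that generates chemiluminescence. Cells were plated overnight, exposed to compound for 6 hr at 37 C, and then given detection reagent for 60 min at room temperature.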

A short description of experiment [15]: qHTS assay for small molecule agonists of the antioxidant response element (ARE) signaling pathway measured by Nrf2-dependant transcriptional activity (AID 720636; active means well fitted curve in the direction sought with a large enough effect in the repeat runs; an effect the other way counts as inactive or inconclusive;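 further: HepG2 cells with an ARE-driven luciferase reporter; % of control where 0% means no effect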). In a few lines: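 We exposed ARE-luc HepG2 cells, seeded in assay medium with 1% dialyzed FBS and allowed 6 hr to adhere, to test compounds overnight (16 hr, 37 C) before measuring luciferase with ONE-Glo.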

Experiment [16] can be described thus: qHTS assay for small molecule agonists of the antioxidant response element (ARE) signaling pathway measured by Nrf2-dependant transcriptional activity - cell viability counter screen (AID 720653; active means well fitted curve in the direction sought with a large enough effect in the repeat runs; an effect the other way counts as inactive or inconclusive; further: on the % scale 0 is the no-effect control and ±100 the full control effect). To be noted: ARE-bla HepG2 viability, CellTiter-Glo ATP luminescence, 16 h; max response: stronger effect = lower value. In a few lines: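 ARE-bla HepG2 cells treated with compounds for 16 h at 37C; this counter screen measures viability as intracellular ATP by CellTiter-Glo luminescence after 30 min at room temperature.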

A short description of experiment [17]: qHTS assay for cell viability of HEK293 cells (AID 743288; active means well fitted curve in the direction sought with a large enough effect; an effect the other way counts as inactive or inconclusive; further: on the % scale 0 is the no-effect control and ±100 the full control effect; nearly all actives have a fitted effect of over 50% in size). The following applies: ATP luminescence (CellTiter-Glo), 18 h; max response: stronger effect = lower value. Summed up:
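Environmental chemicals tested in qHTS format against parental HEK293 cells; 18 h treatment, 37 C; read-out ATP luminescence (CellTiter-Glo), 30 min RT development.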

A short description of experiment [18]: qHTS assay for cell viability of the p53RE-bla HCT-116 cell line (AID 743292; active means well fitted curve in the direction sought with a large enough effect; an effect the other way counts as inactive or inconclusive; further: on the % scale 0 is the no-effect control and ±100 the full control effect; nearly all actives have a fitted effect of over 55% in size). Summed up:
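In this qHTS counter-screen, metabolically competent p53RE-bla HCT-116 cells were counted via their ATP content. Compounds were applied for 16 h at 37 C and luciferase-coupled luminescence was measured.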

The target of experiment [19] is Nuclear receptor subfamily 1 group I member 2 (Rattus norvegicus) (UniProt Q9R1A7). The experiment is described as follows: qHTS assay for small molecule activators of the rat pregnane X receptor (rPXR) signaling pathway (AID 651751; call rule not given here; further: 0% is about no effect). The following applies: rPXR reporter cells, luciferase (One-Glo), 24 h.
Sequence of Nuclear receptor subfamily 1 group I member 2 (Rattus norvegicus) (Q9R1A7 whole entry, looked up): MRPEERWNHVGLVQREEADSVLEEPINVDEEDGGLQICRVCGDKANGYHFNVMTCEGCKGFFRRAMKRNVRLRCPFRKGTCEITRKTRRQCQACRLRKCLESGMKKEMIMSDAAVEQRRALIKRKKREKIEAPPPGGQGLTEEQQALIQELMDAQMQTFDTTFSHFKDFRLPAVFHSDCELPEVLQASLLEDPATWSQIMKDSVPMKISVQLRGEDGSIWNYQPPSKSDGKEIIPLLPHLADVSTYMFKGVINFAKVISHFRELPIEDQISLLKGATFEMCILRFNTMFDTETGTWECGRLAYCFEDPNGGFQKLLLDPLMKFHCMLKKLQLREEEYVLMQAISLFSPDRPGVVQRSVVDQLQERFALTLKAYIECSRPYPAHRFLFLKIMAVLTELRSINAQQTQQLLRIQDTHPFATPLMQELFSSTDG
Experiment [20] has as its target Thyroid hormone receptor beta (Homo sapiens) (UniProt P10828). The experiment is described as follows: qHTS assay for small molecule agonists of thyroid hormone receptor beta signaling (AID 588545).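 Further: 0% = DMSO only and 100% = 10 nM T3.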 Summed up:
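Compounds were tested as agonists in TR-UAS-bla-GripTite HEK 293 cells. After 18 hrs at 37 C, CCF4 substrate was added and fluorescence read after 2 hrs at room temperature.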

The structures appear in SMILES notation. Inconclusive results are not listed. Calls of active or inactive are those of the source. Unless noted, the call rests on the fitted dose curve.

Sequence of Vitamin D3 receptor (Homo sapiens) (P11473 whole entry, looked up): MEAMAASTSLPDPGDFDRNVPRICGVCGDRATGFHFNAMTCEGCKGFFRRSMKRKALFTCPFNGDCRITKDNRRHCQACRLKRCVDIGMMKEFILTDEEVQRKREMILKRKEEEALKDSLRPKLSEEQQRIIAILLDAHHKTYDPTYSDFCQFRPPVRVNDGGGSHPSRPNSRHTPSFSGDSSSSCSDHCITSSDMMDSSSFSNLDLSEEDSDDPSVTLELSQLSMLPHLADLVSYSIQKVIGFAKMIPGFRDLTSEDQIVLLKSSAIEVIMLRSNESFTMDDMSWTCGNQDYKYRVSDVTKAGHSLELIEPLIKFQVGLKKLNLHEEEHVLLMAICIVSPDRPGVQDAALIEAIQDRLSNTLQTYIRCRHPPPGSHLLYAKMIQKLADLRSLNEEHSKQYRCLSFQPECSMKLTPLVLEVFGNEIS
Sequence of Peroxisome proliferator-activated receptor alpha (Homo sapiens) (Q07869 whole entry, looked up, the tested form may be a part): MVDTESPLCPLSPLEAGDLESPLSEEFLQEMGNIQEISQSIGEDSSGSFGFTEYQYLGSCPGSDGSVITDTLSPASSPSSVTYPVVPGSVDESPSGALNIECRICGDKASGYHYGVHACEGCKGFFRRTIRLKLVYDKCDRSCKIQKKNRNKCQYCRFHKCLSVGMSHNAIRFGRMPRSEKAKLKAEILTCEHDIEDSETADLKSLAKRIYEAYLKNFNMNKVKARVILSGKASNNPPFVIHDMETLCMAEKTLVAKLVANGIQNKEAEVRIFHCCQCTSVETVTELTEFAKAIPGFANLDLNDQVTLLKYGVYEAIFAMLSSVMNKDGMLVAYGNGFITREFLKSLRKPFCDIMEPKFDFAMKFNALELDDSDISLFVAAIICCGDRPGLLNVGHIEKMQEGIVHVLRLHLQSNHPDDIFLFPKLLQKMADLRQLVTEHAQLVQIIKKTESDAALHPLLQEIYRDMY
Sequence of Retinoic acid receptor RXR-alpha (Homo sapiens) (P19793 whole entry, looked up): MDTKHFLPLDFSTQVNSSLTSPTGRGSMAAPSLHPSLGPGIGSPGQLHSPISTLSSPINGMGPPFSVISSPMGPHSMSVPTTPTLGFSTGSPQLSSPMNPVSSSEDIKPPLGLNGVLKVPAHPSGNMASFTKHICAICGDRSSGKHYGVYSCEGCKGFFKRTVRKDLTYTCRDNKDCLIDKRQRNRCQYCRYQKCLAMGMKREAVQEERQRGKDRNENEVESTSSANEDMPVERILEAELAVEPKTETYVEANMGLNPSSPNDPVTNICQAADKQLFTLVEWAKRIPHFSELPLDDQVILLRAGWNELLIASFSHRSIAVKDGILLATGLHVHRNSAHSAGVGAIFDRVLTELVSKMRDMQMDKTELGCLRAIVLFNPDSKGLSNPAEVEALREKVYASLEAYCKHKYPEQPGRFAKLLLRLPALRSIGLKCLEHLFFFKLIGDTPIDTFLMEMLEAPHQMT
Sequence of Peroxisome proliferator-activated receptor gamma (Homo sapiens) (P37231 whole entry, looked up): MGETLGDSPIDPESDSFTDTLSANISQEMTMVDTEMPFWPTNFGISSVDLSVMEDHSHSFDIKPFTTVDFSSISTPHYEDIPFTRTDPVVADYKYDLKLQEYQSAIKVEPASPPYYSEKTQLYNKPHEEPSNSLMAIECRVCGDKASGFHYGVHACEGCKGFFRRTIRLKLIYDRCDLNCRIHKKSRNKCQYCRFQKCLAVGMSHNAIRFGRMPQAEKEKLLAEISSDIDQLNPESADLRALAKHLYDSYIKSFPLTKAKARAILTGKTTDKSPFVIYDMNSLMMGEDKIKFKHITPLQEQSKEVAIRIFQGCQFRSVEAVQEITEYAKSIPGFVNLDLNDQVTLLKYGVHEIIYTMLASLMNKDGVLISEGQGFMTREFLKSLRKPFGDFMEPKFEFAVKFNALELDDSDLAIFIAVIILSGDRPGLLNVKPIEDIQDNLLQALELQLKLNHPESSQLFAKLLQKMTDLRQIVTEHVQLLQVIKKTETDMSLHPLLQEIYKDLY
Sequence of Peroxisome proliferator-activated receptor delta (Homo sapiens) (Q03181 whole entry, looked up): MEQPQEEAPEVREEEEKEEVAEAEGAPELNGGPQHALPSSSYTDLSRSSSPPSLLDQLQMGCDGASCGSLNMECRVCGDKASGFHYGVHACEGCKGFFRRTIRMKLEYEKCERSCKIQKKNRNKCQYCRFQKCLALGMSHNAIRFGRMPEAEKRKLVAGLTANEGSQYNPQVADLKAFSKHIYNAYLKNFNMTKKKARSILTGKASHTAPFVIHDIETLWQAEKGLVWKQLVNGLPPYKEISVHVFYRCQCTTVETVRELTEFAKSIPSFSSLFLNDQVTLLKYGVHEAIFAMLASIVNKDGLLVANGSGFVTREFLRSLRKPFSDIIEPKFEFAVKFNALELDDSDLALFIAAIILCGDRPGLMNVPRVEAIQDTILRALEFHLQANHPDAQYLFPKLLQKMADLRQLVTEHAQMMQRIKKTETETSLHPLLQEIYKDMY

With `CC(C)C1(C)N=C(c2ncccc2C(=O)O)NC1=O` (stereo unspecified), the activation in experiment [1] is 0.632% (inactive); in [12], -4.94% (inactive); in [13] it was -1.56% (inactive). The result in [2] and in [7] was inactive. The max response was 7.61% in [3]; -22% in experiment [9]; -0.742% (inactive) in experiment [10]; -1.4% (inactive) in experiment [14]; -6.07% (inactive) in experiment [16]; 8% (inactive) in experiment [17]. The max response in [19] is -3.34% (inactive). Moreover, the Potency entry in experiment [4], in experiment [5], in experiment [6], in experiment [8], in [15] and in experiment [18] was “inactive” in each case. In experiment [11], the activity change % (negative = inhibition) was 2.89% (inactive).

In the case of `CC(C)(C)OOC(C)(C)c1ccc(C(C)(C)OOC(C)(C)C)cc1`, the activation in experiment [1] was -6.76% (inactive); in experiment [12], 0.499% (inactive); in [13] it was 0.613% (inactive). Further, the call in experiment [2] and in experiment [7] was inactive. Besides, the max response in [3] is 6.63%; in experiment [9] it was -15.9%; in [10], -5.44% (inactive); in [16] it was -7.74% (inactive); in experiment [17] it was -8.57% (inactive); in experiment [19], 4.08% (inactive). For the same molecule, the Potency result in [5], in experiment [6], in experiment [8], in [20] and in [15] was “inactive” throughout. Further, the activity change % (negative = inhibition) in experiment [11] is 10.7% (inactive).

As for `[Ga]#[As]`, the activation in [1] is 4.24% (inactive); in experiment [12] it was -1.62% (inactive); in experiment [13], 0.963% (inactive). Besides, the molecule was classed as inactive in experiment [2]. Besides, the max response in [3] is 33%; in experiment [9], -11%; in [10], 6.85% (inactive); in experiment [14], -1.03% (inactive); in experiment [16], -2.5% (inactive); in [17], -2.89% (inactive). In experiment [19], the max response was -5.29% (inactive). Also, the Potency result in experiment [4], in [5], in experiment [6], in [8], in experiment [15] and in [18] was “inactive” throughout.

On to `CCSCCSP(=O)(OC)OC`, for which the activation is 8.21% (inactive) in [1], 2.18% (inactive) in experiment [12] and -0.526% (inactive) in experiment [13]. Further, the molecule was classed as inactive in experiment [2] and in experiment [7]. Further, the max response is -10.5% in experiment [3]; -9.27% in [9]; -0.524% (inactive) in experiment [10]; -0.363% (inactive) in experiment [14]; -6.91% (inactive) in experiment [16]; -1.87% (inactive) in [17]. The max response in experiment [19] was -1.46% (inactive). In addition, the Potency result in [4], in experiment [5], in experiment [8], in experiment [20], in experiment [15] and in experiment [18] was “inactive” in each case. In experiment [11], the activity change % (negative = inhibition) is 4.21% (inactive).

Consider `Nc1cccc(Cl)c1Cl`, for which the activation was 0.21% (inactive) in [1], -4.27% (inactive) in experiment [12] and -0.499% (inactive) in experiment [13]. Besides, the call in experiment [2] and in [7] was inactive. Moreover, the max response was 30.5% in [3]; -14.5% in experiment [9]; -4.45% (inactive) in experiment [10]; -3.86% (inactive) in [14]; -14.4% (inactive) in experiment [16]; -1.9% (inactive) in [17]. For the same molecule, the max response in experiment [19] was 0.634% (inactive). In addition, the Potency entry in experiment [4], in experiment [5], in experiment [6], in [8], in experiment [20] and in experiment [15] was “inactive” each time. In [18], the Potency entry was “inactive”.
